Consider one sequence from article PMC7862700, “An all-to-all approach to the identification of sequence-specific readers for epigenetic DNA modifications on cytosine”.

Assay in all cases: DAPPL (digital affinity profiling via proximity ligation, sequencing); 10 mM Tris-HCl pH 7.5, 50 mM NaCl, 1 mM DTT, 4% glycerol, room temperature, 30 min; GST-TFs on glutathione beads, 16-mer random dsDNA library, 0.1% formaldehyde crosslink after washing; high values mean tight binding
The target of assay [1] is T1, FEV (Homo sapiens, UniProt Q99581 1-238).
T1 sequence: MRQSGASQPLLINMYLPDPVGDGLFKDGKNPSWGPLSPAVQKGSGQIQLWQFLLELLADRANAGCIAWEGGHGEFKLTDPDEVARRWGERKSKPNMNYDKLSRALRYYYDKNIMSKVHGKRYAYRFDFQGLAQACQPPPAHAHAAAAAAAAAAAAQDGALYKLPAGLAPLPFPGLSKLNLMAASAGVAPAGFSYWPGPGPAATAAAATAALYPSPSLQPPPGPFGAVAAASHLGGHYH
The note with it: protein: recombinant; tags: N-terminal GST; dsDNA, one strand shown. Summed up: (§1)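 Each value of binding signal is a hexamer's read frequency for a factor divided by the same hexamer's frequency in the tag-only sample. Barcoded, bead-captured GST fusions of human transcription factors made in yeast were pooled with that sample and incubated with 200 nmole of a random double-stranded 16-mer DNA library in Tris/NaCl/DTT/glycerol buffer at room temperature for 30 min. Washing, 0.1% formaldehyde crosslinking, proximity ligation, PCR and Illumina NextSeq500 sequencing followed.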

In assay [2] the target is ETV5 (Homo sapiens, UniProt P41161 1-510). The note with it: protein: recombinant; tags: N-terminal GST; dsDNA, one strand shown. Summed up: as §1
The target in assay [3] is HSF1 (Homo sapiens, UniProt Q00613 1-529). The note with it: protein: recombinant; tags: N-terminal GST; chain copies: 3; dsDNA, one strand shown. Summed up: as §1
Assay [4] has as its target T2, SPIC (Homo sapiens, UniProt Q8N5J4 1-248).
T2 sequence: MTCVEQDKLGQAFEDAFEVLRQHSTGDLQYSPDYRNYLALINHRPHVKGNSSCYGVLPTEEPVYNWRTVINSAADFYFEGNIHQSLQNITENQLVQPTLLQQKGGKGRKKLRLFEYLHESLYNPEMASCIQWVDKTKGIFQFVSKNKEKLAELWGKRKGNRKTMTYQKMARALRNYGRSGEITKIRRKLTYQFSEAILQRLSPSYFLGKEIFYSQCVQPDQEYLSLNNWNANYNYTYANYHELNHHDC
The note with it: protein: recombinant; tags: N-terminal GST; dsDNA, one strand shown. An outline of the steps: as §1

For assay [5], the target named is ELF4 (Homo sapiens, UniProt Q99607 1-663). The note with it: protein: recombinant; tags: N-terminal GST; dsDNA, one strand shown. Summed up:
as §1

Assay [6] concerns the target T3, ELK4 (Homo sapiens, UniProt P28324-2 1-405).
T3 sequence: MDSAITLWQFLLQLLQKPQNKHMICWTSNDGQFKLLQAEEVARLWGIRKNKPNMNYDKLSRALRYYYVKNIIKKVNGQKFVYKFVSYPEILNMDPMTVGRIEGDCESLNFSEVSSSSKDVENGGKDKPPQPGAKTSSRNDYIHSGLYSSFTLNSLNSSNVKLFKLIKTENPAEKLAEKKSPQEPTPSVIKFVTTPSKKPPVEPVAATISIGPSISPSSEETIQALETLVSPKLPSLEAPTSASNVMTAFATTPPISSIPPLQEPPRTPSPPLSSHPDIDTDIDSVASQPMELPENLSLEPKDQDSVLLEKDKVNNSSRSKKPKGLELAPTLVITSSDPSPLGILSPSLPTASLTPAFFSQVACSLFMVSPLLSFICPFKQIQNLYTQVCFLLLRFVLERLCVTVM
The note with it: protein: recombinant; tags: N-terminal GST; dsDNA, one strand shown. Summed up:
as §1

The target in assay [7] is T4, ETV2 (Homo sapiens, UniProt O00321 1-342).
T4 sequence: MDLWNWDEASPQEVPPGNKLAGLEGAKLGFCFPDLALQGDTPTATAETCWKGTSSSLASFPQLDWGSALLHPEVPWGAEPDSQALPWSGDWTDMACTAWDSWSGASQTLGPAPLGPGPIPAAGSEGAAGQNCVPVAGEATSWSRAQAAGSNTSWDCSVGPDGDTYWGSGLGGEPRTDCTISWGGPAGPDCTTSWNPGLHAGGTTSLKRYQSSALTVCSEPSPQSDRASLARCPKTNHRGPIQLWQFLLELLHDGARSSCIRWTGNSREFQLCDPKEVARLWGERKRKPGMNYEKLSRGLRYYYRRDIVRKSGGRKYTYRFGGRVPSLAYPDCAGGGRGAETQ
The note with it: protein: recombinant; tags: N-terminal GST; dsDNA, one strand shown. Summed up: as §1

In assay [8] the target is T5, ELF3 (Homo sapiens, UniProt P78545 1-371).
T5 sequence: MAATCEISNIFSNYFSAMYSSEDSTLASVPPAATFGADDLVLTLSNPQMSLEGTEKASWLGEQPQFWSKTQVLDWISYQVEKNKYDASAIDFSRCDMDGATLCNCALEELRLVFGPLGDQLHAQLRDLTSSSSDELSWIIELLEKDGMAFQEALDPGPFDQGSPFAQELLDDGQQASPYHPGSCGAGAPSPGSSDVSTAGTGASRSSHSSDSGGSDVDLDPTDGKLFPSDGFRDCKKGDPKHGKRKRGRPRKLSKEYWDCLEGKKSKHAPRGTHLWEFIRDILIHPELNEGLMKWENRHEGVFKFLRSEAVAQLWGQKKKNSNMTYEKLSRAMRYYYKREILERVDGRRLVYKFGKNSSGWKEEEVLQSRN
The note with it: protein: recombinant; tags: N-terminal GST; dsDNA, one strand shown. An outline of the steps: as §1

For assay [9], the target named is CRX (Homo sapiens, UniProt O43186 1-299). The note with it: protein: recombinant; tags: N-terminal GST; dsDNA, one strand shown. Summed up:
as §1

Assay [10] concerns the target ETV1 (Homo sapiens, UniProt P50549 1-477). The note with it: protein: recombinant; tags: N-terminal GST; dsDNA, one strand shown. Summed up:
as §1

Assay [11] concerns the target T6, ERF (Homo sapiens, UniProt P50548 1-548).
T6 sequence: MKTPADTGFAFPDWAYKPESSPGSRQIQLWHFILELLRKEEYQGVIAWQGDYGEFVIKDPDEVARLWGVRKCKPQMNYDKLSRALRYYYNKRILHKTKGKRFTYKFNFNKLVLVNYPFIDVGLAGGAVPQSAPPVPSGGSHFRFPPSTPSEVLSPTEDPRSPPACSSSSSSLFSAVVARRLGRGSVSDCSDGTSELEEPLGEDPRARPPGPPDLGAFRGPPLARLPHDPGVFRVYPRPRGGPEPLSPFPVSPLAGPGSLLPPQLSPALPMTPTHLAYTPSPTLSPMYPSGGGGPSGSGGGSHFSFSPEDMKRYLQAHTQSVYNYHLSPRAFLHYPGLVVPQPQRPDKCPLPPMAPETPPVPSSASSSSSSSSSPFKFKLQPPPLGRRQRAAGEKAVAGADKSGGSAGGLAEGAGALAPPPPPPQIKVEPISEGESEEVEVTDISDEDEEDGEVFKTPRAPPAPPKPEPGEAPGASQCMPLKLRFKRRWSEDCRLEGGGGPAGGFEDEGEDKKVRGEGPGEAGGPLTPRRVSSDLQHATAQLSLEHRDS
The note with it: protein: recombinant; tags: N-terminal GST; dsDNA, one strand shown. An outline of the steps: as §1

Assay [12] addresses T7, ETV3L (Homo sapiens, UniProt Q6ZN32 1-361).
T7 sequence: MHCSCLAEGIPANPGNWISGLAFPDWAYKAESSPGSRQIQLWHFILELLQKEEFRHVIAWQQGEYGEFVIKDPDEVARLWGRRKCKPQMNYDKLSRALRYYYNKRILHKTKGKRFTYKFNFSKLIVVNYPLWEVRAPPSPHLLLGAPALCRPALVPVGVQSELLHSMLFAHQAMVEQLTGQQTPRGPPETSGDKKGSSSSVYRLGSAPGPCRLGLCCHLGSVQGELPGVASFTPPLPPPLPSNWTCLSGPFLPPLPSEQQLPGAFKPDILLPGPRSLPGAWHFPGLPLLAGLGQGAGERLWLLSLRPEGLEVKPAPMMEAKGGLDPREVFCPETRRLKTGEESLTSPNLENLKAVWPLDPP
The note with it: protein: recombinant; tags: N-terminal GST; dsDNA, one strand shown. Summed up: as §1

Assay [13] deals with T8, ETS2 (Homo sapiens, UniProt P15036 1-469).
T8 sequence: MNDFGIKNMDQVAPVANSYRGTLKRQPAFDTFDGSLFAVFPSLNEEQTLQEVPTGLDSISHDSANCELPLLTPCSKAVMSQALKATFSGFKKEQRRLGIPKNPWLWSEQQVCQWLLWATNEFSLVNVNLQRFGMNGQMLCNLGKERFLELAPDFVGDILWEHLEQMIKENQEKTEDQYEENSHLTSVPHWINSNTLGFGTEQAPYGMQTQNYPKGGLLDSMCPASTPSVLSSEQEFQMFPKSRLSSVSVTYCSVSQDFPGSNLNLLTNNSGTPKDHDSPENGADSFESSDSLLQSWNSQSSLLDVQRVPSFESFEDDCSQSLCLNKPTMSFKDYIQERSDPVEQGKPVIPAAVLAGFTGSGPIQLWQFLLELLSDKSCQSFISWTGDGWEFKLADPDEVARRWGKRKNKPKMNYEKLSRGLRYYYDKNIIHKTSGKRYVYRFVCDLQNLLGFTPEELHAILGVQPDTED
The note with it: protein: recombinant; tags: N-terminal GST; dsDNA, one strand shown. An outline of the steps:
as §1

Assay [14] has as its target T9, SPDEF (Homo sapiens, UniProt O95238 1-335).
T9 sequence: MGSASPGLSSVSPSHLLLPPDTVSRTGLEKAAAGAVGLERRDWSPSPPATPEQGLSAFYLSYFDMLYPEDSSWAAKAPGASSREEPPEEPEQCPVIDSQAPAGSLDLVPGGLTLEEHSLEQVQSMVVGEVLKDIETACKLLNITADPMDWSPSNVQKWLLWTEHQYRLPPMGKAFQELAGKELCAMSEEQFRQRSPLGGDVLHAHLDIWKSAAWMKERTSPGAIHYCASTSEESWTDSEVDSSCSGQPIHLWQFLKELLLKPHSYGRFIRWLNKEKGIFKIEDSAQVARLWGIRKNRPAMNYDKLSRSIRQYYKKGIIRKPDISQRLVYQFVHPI
The note with it: protein: recombinant; tags: N-terminal GST; dsDNA, one strand shown. An outline of the steps:
as §1

For assay [15], the target named is T10, ETV7 (Homo sapiens, UniProt Q9Y603 1-341).
T10 sequence: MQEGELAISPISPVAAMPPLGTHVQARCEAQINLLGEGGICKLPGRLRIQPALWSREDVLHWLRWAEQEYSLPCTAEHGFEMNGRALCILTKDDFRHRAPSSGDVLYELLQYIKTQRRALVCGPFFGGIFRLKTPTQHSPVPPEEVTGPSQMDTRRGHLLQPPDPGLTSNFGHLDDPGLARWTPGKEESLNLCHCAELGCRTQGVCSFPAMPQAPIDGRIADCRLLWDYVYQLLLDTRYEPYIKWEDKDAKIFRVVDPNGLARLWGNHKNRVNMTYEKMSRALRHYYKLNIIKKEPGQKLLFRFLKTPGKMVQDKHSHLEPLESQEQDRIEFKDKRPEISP
The note with it: protein: recombinant; tags: N-terminal GST; dsDNA, one strand shown. An outline of the steps: as §1

Assay [16] concerns the target T11, ELF5 (Homo sapiens, UniProt Q9UKW6-2 1-255).
T11 sequence: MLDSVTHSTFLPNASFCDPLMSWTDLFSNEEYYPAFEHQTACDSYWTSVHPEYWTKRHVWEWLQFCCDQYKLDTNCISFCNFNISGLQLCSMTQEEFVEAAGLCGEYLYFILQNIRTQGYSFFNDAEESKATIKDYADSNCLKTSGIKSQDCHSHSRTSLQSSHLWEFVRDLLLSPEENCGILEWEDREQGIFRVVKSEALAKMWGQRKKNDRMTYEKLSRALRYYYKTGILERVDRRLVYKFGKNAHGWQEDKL
The note with it: protein: recombinant; tags: N-terminal GST; dsDNA, one strand shown. An outline of the steps: as §1

Assay [17] deals with T12, ETV3 (Homo sapiens, UniProt P41162-2 1-143).
T12 sequence: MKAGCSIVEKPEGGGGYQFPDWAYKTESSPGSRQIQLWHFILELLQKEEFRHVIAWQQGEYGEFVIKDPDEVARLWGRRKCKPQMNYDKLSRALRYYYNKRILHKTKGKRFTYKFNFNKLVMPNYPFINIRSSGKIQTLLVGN
The note with it: protein: recombinant; tags: N-terminal GST; dsDNA, one strand shown. Summed up: as §1

The target of assay [18] is ETV6 (Homo sapiens, UniProt P41212 1-452). The note with it: protein: recombinant; tags: N-terminal GST; dsDNA, one strand shown. Summed up: as §1
ETV6, sequence (P41212 whole entry): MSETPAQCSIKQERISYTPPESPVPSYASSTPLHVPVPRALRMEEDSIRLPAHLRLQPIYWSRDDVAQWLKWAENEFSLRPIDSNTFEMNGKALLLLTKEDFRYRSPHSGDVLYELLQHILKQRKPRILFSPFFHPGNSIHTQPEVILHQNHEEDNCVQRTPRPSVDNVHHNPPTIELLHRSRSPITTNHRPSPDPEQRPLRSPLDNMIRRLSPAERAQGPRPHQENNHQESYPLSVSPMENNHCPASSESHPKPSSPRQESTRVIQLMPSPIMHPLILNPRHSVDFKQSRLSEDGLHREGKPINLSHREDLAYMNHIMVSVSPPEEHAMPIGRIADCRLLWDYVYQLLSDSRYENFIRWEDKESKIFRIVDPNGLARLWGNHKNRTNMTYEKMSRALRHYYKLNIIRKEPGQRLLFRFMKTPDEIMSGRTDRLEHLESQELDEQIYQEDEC

CRX, sequence (O43186 whole entry): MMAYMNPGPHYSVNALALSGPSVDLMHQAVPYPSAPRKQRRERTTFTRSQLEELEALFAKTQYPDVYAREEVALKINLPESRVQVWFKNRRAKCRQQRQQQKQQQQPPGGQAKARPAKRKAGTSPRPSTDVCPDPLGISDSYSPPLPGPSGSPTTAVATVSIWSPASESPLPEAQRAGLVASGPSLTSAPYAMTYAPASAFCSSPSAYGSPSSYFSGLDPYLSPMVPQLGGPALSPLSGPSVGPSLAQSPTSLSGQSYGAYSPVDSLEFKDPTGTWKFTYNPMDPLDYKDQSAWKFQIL
HSF1, sequence (Q00613 whole entry): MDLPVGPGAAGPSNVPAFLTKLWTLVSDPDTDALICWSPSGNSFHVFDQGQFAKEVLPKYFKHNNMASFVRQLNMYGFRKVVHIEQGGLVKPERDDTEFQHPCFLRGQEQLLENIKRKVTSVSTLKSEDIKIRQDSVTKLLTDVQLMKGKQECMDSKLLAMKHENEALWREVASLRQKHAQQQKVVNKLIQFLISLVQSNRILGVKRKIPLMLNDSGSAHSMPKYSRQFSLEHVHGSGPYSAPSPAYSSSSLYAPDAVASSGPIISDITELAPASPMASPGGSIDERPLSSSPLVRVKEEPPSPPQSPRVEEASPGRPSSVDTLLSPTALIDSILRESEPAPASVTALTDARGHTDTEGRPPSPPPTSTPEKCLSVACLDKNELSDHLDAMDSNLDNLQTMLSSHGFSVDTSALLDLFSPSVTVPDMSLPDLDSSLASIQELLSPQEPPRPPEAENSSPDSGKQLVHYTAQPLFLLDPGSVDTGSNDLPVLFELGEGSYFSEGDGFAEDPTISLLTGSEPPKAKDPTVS
ETV1, sequence (P50549 whole entry): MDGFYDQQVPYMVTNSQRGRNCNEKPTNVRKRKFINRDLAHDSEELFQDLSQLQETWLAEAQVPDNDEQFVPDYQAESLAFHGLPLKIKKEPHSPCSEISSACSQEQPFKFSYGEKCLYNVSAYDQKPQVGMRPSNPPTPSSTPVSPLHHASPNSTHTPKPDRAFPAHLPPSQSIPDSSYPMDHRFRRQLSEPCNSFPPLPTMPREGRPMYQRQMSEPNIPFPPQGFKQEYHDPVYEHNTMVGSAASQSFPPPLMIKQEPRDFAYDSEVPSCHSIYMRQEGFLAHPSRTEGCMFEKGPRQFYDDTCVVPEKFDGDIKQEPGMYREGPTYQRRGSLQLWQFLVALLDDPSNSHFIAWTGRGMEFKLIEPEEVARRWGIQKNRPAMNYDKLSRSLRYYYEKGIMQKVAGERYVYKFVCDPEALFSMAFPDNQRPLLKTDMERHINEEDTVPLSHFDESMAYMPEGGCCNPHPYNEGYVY
ELF4, sequence (Q99607 whole entry): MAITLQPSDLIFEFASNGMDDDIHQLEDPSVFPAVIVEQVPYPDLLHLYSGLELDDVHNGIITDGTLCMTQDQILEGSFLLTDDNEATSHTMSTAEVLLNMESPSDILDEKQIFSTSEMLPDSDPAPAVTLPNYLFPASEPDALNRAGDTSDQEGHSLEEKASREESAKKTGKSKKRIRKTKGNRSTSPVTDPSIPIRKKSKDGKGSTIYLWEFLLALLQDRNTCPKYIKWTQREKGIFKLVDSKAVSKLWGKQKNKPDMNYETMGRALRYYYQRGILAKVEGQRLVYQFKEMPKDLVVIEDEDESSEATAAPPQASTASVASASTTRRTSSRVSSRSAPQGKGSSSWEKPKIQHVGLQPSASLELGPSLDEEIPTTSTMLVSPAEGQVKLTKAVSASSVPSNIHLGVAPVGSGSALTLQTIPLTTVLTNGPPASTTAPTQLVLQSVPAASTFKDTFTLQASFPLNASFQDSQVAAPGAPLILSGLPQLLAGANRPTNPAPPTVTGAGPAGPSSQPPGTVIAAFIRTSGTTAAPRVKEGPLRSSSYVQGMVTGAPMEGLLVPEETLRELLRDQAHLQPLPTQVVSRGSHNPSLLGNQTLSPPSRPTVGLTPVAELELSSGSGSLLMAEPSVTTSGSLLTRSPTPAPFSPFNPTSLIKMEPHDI
ETV5, sequence (P41161 whole entry): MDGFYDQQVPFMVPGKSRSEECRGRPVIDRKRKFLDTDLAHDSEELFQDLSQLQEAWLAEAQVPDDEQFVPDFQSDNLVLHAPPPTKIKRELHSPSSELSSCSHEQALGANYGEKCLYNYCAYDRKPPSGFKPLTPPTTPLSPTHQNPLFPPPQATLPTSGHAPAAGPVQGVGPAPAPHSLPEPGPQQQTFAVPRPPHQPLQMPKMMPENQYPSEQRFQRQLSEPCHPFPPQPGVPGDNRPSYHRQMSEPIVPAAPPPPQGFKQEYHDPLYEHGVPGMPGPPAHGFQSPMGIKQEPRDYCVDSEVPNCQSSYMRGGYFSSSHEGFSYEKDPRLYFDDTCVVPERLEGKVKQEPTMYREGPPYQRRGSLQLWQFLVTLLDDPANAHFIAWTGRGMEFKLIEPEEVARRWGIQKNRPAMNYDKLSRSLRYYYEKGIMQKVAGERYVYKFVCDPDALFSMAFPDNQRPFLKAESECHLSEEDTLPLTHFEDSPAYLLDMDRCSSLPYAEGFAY

Consider TTCCAT, for which the binding signal in assay [1] is 1.18 fold enrichment (6-mer frequency, TF over GST control); in assay [2], 1.36 fold enrichment (6-mer frequency, TF over GST control); in assay [3], 1.74 fold enrichment (6-mer frequency, TF over GST control); in [4], 1.19 fold enrichment (6-mer frequency, TF over GST control); in assay [5] it was 1.27 fold enrichment (6-mer frequency, TF over GST control); in assay [6], 1.42 fold enrichment (6-mer frequency, TF over GST control). Further, the binding signal is 1.23 fold enrichment (6-mer frequency, TF over GST control) in assay [7]; 1.2 fold enrichment (6-mer frequency, TF over GST control) in assay [8]; 1.43 fold enrichment (6-mer frequency, TF over GST control) in assay [9]; 1.25 fold enrichment (6-mer frequency, TF over GST control) in [10]; 1.24 fold enrichment (6-mer frequency, TF over GST control) in assay [11]; 1.29 fold enrichment (6-mer frequency, TF over GST control) in [12]. Further, the binding signal is 1.25 fold enrichment (6-mer frequency, TF over GST control) in assay [13]; 1.2 fold enrichment (6-mer frequency, TF over GST control) in assay [14]; 1.27 fold enrichment (6-mer frequency, TF over GST control) in assay [15]; 1.26 fold enrichment (6-mer frequency, TF over GST control) in assay [16]; 1.32 fold enrichment (6-mer frequency, TF over GST control) in [17]; 1.4 fold enrichment (6-mer frequency, TF over GST control) in assay [18].
